Source: PubChem BioAssay
Hits are enriched below; roughly 4.1% of the tested compounds scored in any of these assays.
KLF5 inh – kruppel-like factor 5 inhibition; DLD-1 KLF5 promoter-luciferase reporter, luminescence; inhibition, % at 5 µM; hit rate 0.23% among 290,000; AID 1700;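 active = inhibition above a per-plate limit of that plate's mean compound inhibition plus 3 SD, cut at about 60% in these data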;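 also: 0% = DMSO wells and 100% = LY294002 at 200 µM; higher means less KLF5 promoter-driven luciferase light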
aSyn UTR inh – 5' untranslated region of α-synuclein, MLPCN primary screen | alpha-synuclein 5'UTR reporter, inhibitor activity | inhibition, % (tested at 7.5 µM) | hit rate 0.82% among 300,000 | AID 1813; in the data active = inhibition above about 60%; inconclusive = no clear call, values can overlap the other calls;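 also: H4 neuroglioblastoma cells stably carrying SNCA 5'UTR luciferase fusion; 0% = DMSO wells and 100% = positive control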
697 NFkB inh – lowers PMA/ionomycin-induced NF-kB signal in 697 B cells. 697 B-cell NF-kB luciferase reporter, 16 h. inhibition, % at 4 µM. hit rate 0.33% among 330,000. AID 435022; in the data active = inhibition above about 35%
Gli-Sufu block – blocks Gli-Sufu signaling in a luciferase reporter; Sufu-KO-LIGHT fibroblasts, Gli luciferase reporter luminescence; AID 588413; inhibition, % at 5 µM; hit rate 0.74% among 340,000;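 active = inhibition above about 55%, limit read from the data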;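 also: 0% = DMSO-treated cells and 100% = wells with medium but no cells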
Jurkat NFkB inh – inhibitors of the PMA/ionomycin-induced NF-kB reporter in Jurkat cells. AID 435003. inhibition, % at 4 µM. PMA/ionomycin-induced NF-kB luciferase reporter, luminescence. hit rate 0.53% among 330,000; in the data active = inhibition above about 50%
Mdm2-MdmX inh – inhibitors of human Mdm2/MdmX interaction; hit rate 3% among 330,000; SaOS-2 split-luciferase Mdm2/MdmX complementation, luminescence; O15151+Q00987; inhibition, % at 8 µM;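 active = inhibition of at least 50% at 8 µM in the primary screen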
Target sequence (O15151 whole entry, looked up): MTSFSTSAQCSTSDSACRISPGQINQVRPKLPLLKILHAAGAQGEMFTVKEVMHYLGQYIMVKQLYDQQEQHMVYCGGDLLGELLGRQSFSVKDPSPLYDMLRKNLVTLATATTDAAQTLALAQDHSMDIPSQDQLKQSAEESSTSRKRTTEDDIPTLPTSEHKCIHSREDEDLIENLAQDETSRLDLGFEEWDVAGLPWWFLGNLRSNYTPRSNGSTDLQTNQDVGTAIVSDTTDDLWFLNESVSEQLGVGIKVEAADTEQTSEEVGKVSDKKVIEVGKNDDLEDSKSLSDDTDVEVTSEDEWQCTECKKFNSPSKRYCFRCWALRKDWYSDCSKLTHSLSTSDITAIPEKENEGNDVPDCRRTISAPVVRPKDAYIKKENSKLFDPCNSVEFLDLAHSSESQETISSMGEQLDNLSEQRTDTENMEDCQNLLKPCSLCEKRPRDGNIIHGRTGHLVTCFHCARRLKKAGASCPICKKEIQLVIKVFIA
Target sequence (Q00987 whole entry, looked up): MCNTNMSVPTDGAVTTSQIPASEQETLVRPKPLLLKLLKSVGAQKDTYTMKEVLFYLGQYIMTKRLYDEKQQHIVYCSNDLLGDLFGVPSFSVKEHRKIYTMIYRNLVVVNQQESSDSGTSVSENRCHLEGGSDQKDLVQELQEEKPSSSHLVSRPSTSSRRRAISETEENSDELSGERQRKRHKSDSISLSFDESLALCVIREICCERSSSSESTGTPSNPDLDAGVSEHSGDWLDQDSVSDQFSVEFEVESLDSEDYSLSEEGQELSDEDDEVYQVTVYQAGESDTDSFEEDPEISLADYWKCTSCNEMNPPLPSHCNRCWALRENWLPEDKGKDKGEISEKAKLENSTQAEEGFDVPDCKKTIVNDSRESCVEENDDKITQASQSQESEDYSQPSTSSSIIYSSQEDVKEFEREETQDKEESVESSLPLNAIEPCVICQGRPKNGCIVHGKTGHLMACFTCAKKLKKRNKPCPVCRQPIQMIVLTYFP
Mdm2-MdmX conf – confirmation of human Mdm2/MdmX interaction inhibitors; inhibition, % at 8 µM; Mdm2-MdmX binding, luminescent assay; AID 489028; hit rate 55% among 10,000; shares compounds with Mdm2-MdmX inh; in the data active = inhibition above about 40%
Full FLuc ctr – full-length luciferase inhibition in Mdm2/MdmX counter-screen; shares compounds with Mdm2-MdmX inh; SaOS-2 full-length luciferase counterscreen, luminescence; inhibition, % at 8 µM; hit rate 77% among 6,200;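 active = mean inhibition at 8 µM reaching about 37%, which flags the compound as non-specific, limit read from the data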;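 also: p53-null SaOS-2 cells with luciferase driven by a doxycycline-inducible promoter; compound on cells about two nights before reading with doxycycline added after day one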
An asterisk follows results filed as active; u = inconclusive; x = no result given.

SMILES	KLF5 inh	aSyn UTR inh	697 NFkB inh	Gli-Sufu block	Jurkat NFkB inh	Mdm2-MdmX inh	Mdm2-MdmX conf	Full FLuc ctr
Nc1ncnc2c1ncn2[C@@H]1O[C@H](CO)[C@@H](O)[C@H]1O	-4	-2	13	-17	1	-5	x	x
CCOc1ncccc1C(=O)NCCc1ccc(Cl)cc1	-9	7	-24	1	-17	-33	x	x
COCCN(CCOC)c1ncnc2c1cnn2-c1ccccc1	x	-29	9	-39	-15	-6	x	x
Cc1cc(C)nc(Nc2nc3ccccc3s2)n1	-21	-177	-223	-71	-148	-158	x	x
CC(C)(C)OC(=O)C[C@@H]1C/C=C\C[C@@H](CC(=O)N[C@@H](CO)Cc2ccccc2)C(=O)NCCOC1=O	x	x	-4	31	-2	-12	x	x
COc1cccc(N2CC(O)=C(c3nc4ccccc4s3)C2=N)c1	29	-21	-188	-20	-32	70*	57*	111*
Cc1ccccc1OCc1occc1C(=O)Nc1cccc(-n2cnnn2)c1	-12	-91	-49	-11	45	59*	47*	47*
Cc1ccc(S(=O)(=O)N2CCC(C(=O)NNC(=O)c3ccccc3O)CC2)cc1C	x	7	2	-6	-15	53*	50*	46*
Cn1c(=O)[nH]c(Nc2ccccc2)c([N+](=O)[O-])c1=O	-5	3	8	-4	-2	-15	x	x
COc1cc(C(=O)Nc2nc(-c3ccc(Cl)cc3)c(C)s2)ccc1OCC(=O)Nc1ccc(F)cc1	-5	11	1	30	-1	78*	66*	71*
Cc1ccc(Cl)cc1N1CCN(C(=O)c2noc(C(C)C)c2[N+](=O)[O-])CC1	-21	-24	-10	-1	2	68*	64*	37*
COC(=O)N1C(=O)[C@@](c2ccccc2)(C2CCCCC2)N1C(=O)OC	1	-23	-19	21	-8	66*	45*	49*
CCCn1c(SCC(=O)NCCc2ccccc2)nnc1C(C)C	0	10	19	-9	3	2	x	x
Cc1ccc(C(=O)N2CCN(c3ccccc3F)CC2)cc1S(=O)(=O)N1CCOCC1	-3	7	15	3	2	-25	x	x
C#CCOCCOCCOCCNc1nc(N2CCN(C(=O)CCCCCCCCCCNC(=O)[C@H](CCCCN)n3cc(C)nn3)CC2)nc(N2CCN(C(=O)CCCCCCCCCCNC(=O)[C@@H]([C@H](C)CC)n3cc(CCCCCN)nn3)CC2)n1	x	x	-25	x	9	100*	100*	21
CCOC(=O)c1c(C)oc2c(F)c(F)c(F)c(F)c2c1=O	-8	-85	-2	2	-4	101*	36	x
Brc1ccc2ncnc(Nc3cccc4ccccc34)c2c1	15	-22	-5	14	9	61*	41*	53*
Cc1ccc(C)c(Nc2cc(C)nc(-c3ccccc3O)n2)c1	35	10	-27	-3	46	59*	62*	49*
COc1ccc(-n2c(-c3ccc(Br)cc3)nc(=S)c3c2CCCC3)cc1	-11	-49	-17	7	9	-9	x	x
C=CCN1C(=O)C(O)(CC(=O)c2ccco2)c2cc(Br)ccc21 (stereo not given)	-3	-15	2	-3	9	59*	35	x
Cc1cc(Cn2nc(-c3ccccc3)cc2C(=O)NCC2CC2)on1	x	-1	8	-11	18	14	x	x
Cc1cc(C)cc(OCC(=O)NNC(=O)c2ccccn2)c1	x	x	12	-4	12	50*	32	x
COc1ccc(CCn2c(C)cc(C(=O)CCl)c2C)cc1OC	-25	6	10	3	14	74*	27	x
CCN1CCCC1CNC(=O)c1ccc2c(c1)NC(=O)/C(=C\c1ccc(C)cc1)S2 (stereo not given)	5	74*	-3	19	2	97*	34	69*
CCC(C)[C@H]1CN=C(N)N1CCc1cc(C(F)(F)F)cc(C(F)(F)F)c1 (stereo not given in full)	x	-6	-8	37	-18	60*	29	x
SMILES	KLF5 inh	aSyn UTR inh	697 NFkB inh	Gli-Sufu block	Jurkat NFkB inh	Mdm2-MdmX inh	Mdm2-MdmX conf	Full FLuc ctr
COCCCNc1c2c3c(cccc3[nH]c1=O)C(=O)c1ccccc1-2	-44	x	0	-18	-26	57*	58*	86*
O=C(CN1C(=O)/C(=C\c2ccccc2Cl)Oc2ccccc21)NCc1cccnc1	-21	-13	-11	-8	-14	76*	1	x
CN1C2CCC1/C(=C\c1ccccc1F)C(=O)/C2=C/c1ccccc1F	-23	-89	-46	9	18	59*	41*	35
O=C(O)c1ccccc1C(=O)NCc1cccnc1	-24	9	3	-5	5	11	x	x
O=C1/C(=C/c2ccccc2F)SC(=S)N1CCC(=O)N1CCCCC1CCO (stereo not given)	-22	-30	6	-5	2	61*	25	x
CC(=O)Oc1cc2c(cc1Cl)C(c1cccs1)CC1(CC(C)(C)NC(=S)N1)O2 (stereo not given)	-19	-8	0	21	3	-1	x	x
Cc1ccc(NC(=O)Nc2nnc(Cc3ccc([N+](=O)[O-])cc3)s2)cc1C	-9	21	17	-26	2	57*	36	39*
O=Cc1cn(-c2ccccc2)nc1-c1ccccc1	-89	0	-5	-35	-22	17	x	x
CCCCN(CC)CCNC(=O)c1cc2c(=O)n(C)c3ccccc3c2s1	-7	-67	-18	18	-80	37	x	x
CCOC(=O)c1sc(NC(=O)CSc2nc3c(c(=O)n2-c2ccc(C)cc2)SCC3)c(C(=O)OCC)c1C	18	37	20	-2	13	64*	-1	x
Cc1cc(=O)oc2cc(OCC(=O)c3ccc4c(c3)NC(=O)CO4)ccc12	-16	7	-32	-8	3	65*	54*	109*
COC(=O)c1ccc(OCC2c3cc(OC)c(OC)cc3CCN2C(=O)c2ccco2)cc1 (stereo not given)	-11	12	9	6	45	53*	43*	71*
COc1ccccc1C(=O)OCCNC(=O)Cn1cnc2c1c(=O)n(C)c(=O)n2C	-41	-5	3	-5	5	10	x	x
COC(=O)C1=C(Nc2ccc(C)cc2)C=C(C)C(C(=O)OC)C1c1cccc(OC)c1 (stereo not given)	-11	10	-16	10	21	53*	57*	62*
Cc1ccc(NS(=O)(=O)c2ccc(-c3cnc(C4CC4)o3)cc2)cc1	30	-35	-60	-6	40	53*	51*	50*
CC(OC(=O)/C=C/c1ccc2ccccc2n1)C(=O)NCc1ccccc1 (stereo not given)	x	-23	10	-2	-6	54*	30	x
